Consider 38 molecules from the supplement of paper PMC10121225.

Where a name gives a salt, the structure may show the parent alone.

The subject of the test is hN + hpA co-culture (H1 iNGN2 human neurons + human primary astrocytes). The test can be described thus: presynaptic density (SYNAPSIN1 puncta per MAP2 neurite area), Z-score vs DMSO controls; higher = more presynaptic puncta (synapse-promoting). To be noted: 3 µM; 72 h.
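Note: immunostained co-cultures imaged by high-content microscopy, Z-score per plate against mean and SD of 0.1% DMSO wells, compounds added on differentiation day 18, analysed day 21.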

Turning to `CC(C)(C)c1cc(NC(=O)Nc2ccc(-c3cn4c(n3)sc3cc(OCCN5CCOCC5)ccc34)cc2)no1` [AC220 (Quizartinib], the “presynaptic density (Z-score)” value was 0.214.

Turning to `CCCCc1nc(Cl)c(CO)n1Cc1ccc(-c2ccccc2-c2nnn[nH]2)cc1` [Losartan Potassium (DuP 753)], the “presynaptic density (Z-score)” value is 0.806. Turning to `O=C(/C=C/c1cccc(S(=O)(=O)Nc2ccccc2)c1)NO` [Belinostat(PXD101)], the “presynaptic density (Z-score)” value is 2.26. The same measure for `C=C1C(=O)O[C@H]2[C@H]1CC/C(C)=C/CC[C@@]1(C)O[C@@H]21` [(-)-Parthenolide]: -0.888. The same measure for `Oc1ncnc2[nH]ncc12` [Allopurinol]: -0.774.

Take `NCc1c[nH]c(=S)n1C1CCc2c(F)cc(F)cc2C1` [(R)-Nepicastat HCl]: the “presynaptic density (Z-score)” value was found to be 0.738. In the case of `COc1ccccc1Oc1c(NS(=O)(=O)c2ccc(C(C)(C)C)cc2)nc(-c2ncccn2)nc1OCCO` [Bosentan Hydrate] it was 0.531; in that of `O=C(NOCC1CC1)c1ccc(F)c(F)c1Nc1ccc(I)cc1Cl`, -0.102. The same measure for `CCOC(=O)C1=C(C)NC(C)=C(C(=O)OC)C1c1cccc(Cl)c1Cl` (stereo not drawn) [Felodipine]: -1.18; for `CCN[C@H]1CN(CCCOC)S(=O)(=O)c2sc(S(N)(=O)=O)cc21` [Brinzolamide]: -0.474. The same measure for `C#CCC(Cc1cnc2nc(N)nc(N)c2n1)c1ccc(C(=O)N[C@@H](CCC(=O)O)C(=O)O)cc1` (stereo partly drawn) [Pralatrexate]: 0.0678. As for `COCCOc1ccc2c(c1)ncn2-c1ccc2cccc(N3CCC(N)CC3)c2n1`, the “presynaptic density (Z-score)” value was -0.271. In the case of `c1ccc(NCc2ccc(CNc3ccccn3)cc2)nc1`, the “presynaptic density (Z-score)” value was -0.658. In the case of `C=C[C@@]1(C)CC(=O)[C@]2(O)[C@@]3(C)[C@@H](O)CCC(C)(C)[C@@H]3[C@H](O)[C@H](OC(C)=O)[C@@]2(C)O1` [Forskolin] it was 0.455. In the case of `Cc1cn([C@H]2C=C[C@@H](CO)O2)c(=O)[nH]c1=O` [Stavudine (d4T)] it was 0.723. In the case of `Cc1ccc(C(=O)N(CCCN)[C@@H](c2nc3cc(Cl)ccc3c(=O)n2Cc2ccccc2)C(C)C)cc1` it was -0.26.

With `O=S(=O)(NCCNCC=Cc1ccc(Br)cc1)c1cccc2cnccc12`, the “presynaptic density (Z-score)” value is -0.0684. The same measure for `CN[C@H]1CC[C@@H](c2ccc(Cl)c(Cl)c2)c2ccccc21`: 1.13; for `CC(C)(C)Cn1c(N)nc2ccc(-c3[nH]c(C(C)(C)C)nc3-c3ccc(F)cc3)nc21`: 0.191; for `C/C(=C\C(=O)Nc1ccccc1C(=O)O)c1ccc2ccccc2c1`: -1.34.

Turning to `CNC(=O)c1ccccc1Nc1nc(Nc2ccc(N3CCOCC3)cc2OC)ncc1Cl`, the “presynaptic density (Z-score)” value turned out to be 0.092. The same measure for `CC1=C(/C=C/C(C)=C/C=C/C(C)=C\C(=O)O)C(C)(C)CCC1` [Isotretinoin]: -2.56. In the case of `CS(=O)(=O)N1CCN(Cc2cc3nc(-c4cccc5[nH]ncc45)nc(N4CCOCC4)c3s2)CC1` [GDC 0941 bismesylate] it was 1.26; in that of `Cc1cc(Nc2cc(CN3CCOCC3)c3nc(C)c(Cc4ccc(Cl)cc4F)n3n2)n[nH]1`, -1.8.

For `NC(=O)c1ccc(-c2nc(-c3ccc4c(c3)OCO4)c(-c3ccccn3)[nH]2)cc1`, the “presynaptic density (Z-score)” value is 0.232. In the case of `CC(C)C[C@H](NC(=O)[C@@H](NC(=O)c1cccc(-c2ccccc2)n1)[C@@H](C)O)B(O)O` it was -3.12.

As to `COc1cc(-c2ncn(/C=C\C(=O)OC(C)C)n2)cc(C(F)(F)F)c1`, the “presynaptic density (Z-score)” value is -0.959. On to `CC(C)CCN1c2nc(Nc3cc(F)c(O)c(F)c3)ncc2N(C)C(=O)C1C` (stereo not drawn), for which the “presynaptic density (Z-score)” value was found to be 2.11. Turning to `OC(CC1c2ccccc2-c2cncn21)C1CCCCC1` (stereo not drawn), the “presynaptic density (Z-score)” value was 0.156.

In the case of `Cc1[nH]c2ccccc2c1CCNCc1ccc(/C=C/C(=O)NO)cc1` [Panobinostat (LBH589)], the “presynaptic density (Z-score)” value was 4.81. The same measure for `CN(c1ncccc1CNc1nc(Nc2ccc3c(c2)CC(=O)N3)ncc1C(F)(F)F)S(C)(=O)=O`: -0.85; for `CC(=O)OCC(=O)NCCCOc1cccc(CN2CCCCC2)c1`: -0.62; for `Cc1c(Cc2ccc3ccccc3n2)c2cc(F)ccc2n1CC(=O)O`: -1.02.

Regarding `COc1ccc2cccc(CCNC(C)=O)c2c1` [Agomelatine], the “presynaptic density (Z-score)” value is -0.284. On to `Cc1c(NC(=O)c2ccc(C(C)(C)C)cc2)cccc1-c1cn(C)c(=O)c(Nc2ccc(C(=O)N3CCOCC3)cc2)n1`, for which the “presynaptic density (Z-score)” value is 0.702. The same measure for `CCN(Cc1ccncc1)C(=O)C(CO)c1ccccc1` (stereo not drawn) [Tropicamide]: -0.597; for `Cn1cnc2c(F)c(Nc3ccc(Br)cc3Cl)c(C(=O)NOCCO)cc21`: 0.953. The same measure for `Cc1cccc(CC(=O)N2CCc3c2ccc(-c2cn(C)c4ncnc(N)c24)c3F)n1`: -0.752.
